# p53 reactivator: re-activators of mutant p53. H1299 p53-A138V BP100-luciferase reporter, luminescence, 24 h. Potency, µM (highest dose often 92.2 µM), for the others: at the highest dose activity change, positive = activation, usual class: activators. hit rate 0.063% among 320,000. AID 504706; note: potency is the fitted concentration of half-maximal effect; % of control where 0% means no effect; nearly all actives have a fitted effect of over 45% in size
#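 p53-null H1299 cells stably carrying temperature-sensitive p53-A138V and a BP100-luciferase reporter were pinned with compounds (4-point, 1:5 series) and held 24 hrs at 37 deg C. Luminescence was read 10 min after detection reagent.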
# Nrf2 inh: Nrf2 pathway inhibition | hit rate 2.1% among 360,000 | AID 504444 | A549 ARE-Fluc reporter, luciferase luminescence, 18-24 h | Potency, µM (titrated, usually from 46 µM), inactives show at the highest dose activity change, negative = inhibition, most hits filed as inhibitors; note: potency is the fitted concentration of half-maximal effect; % is set by controls: 0 for no effect and ±100 for the full control effect; nearly all actives have a fitted effect of over 60% in size
#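 Concentration-response testing used A549 ARE_Fluc cells at 5000 cells/well. Following an 18-24 h compound incubation, viability was read by fluorescence (Ex 405/Em 525) and luciferase output by luminescence.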
# A549 tox: counter-screen for Nrf2 inhibitors: cytotoxicity in A549 cells; hit rate 0.16% among 390,000; A549 ARE-Fluc cells, CellTiter-Fluor viability, 18-24 h; Potency, µM (doses to about 46 µM), for the others: at the highest dose activity change, negative = cytotoxicity, actives largely listed as inhibitors; AID 504648; note: potency is the fitted concentration of half-maximal effect; % is set by controls: 0 for no effect and ±100 for the full control effect
#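 A549 ARE_Fluc cells in 5% FBS OPTI-MEM were exposed to compounds in concentration-response for 18-24 h at 37 deg C. Viability was read by CellTiter-Fluor fluorescence (Ex 405/Em 525) after 30 min, before the luciferase read.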
# BRCA1 expr up: BRCA1 expression activation; hit rate 1.1% among 380,000; MCF7-BRCA1-FFLuc reporter, luminescence, 48 h; response scale: scaled: vehicle 0%, 10 µM genistein 100%; Potency, µM (series often up to 46.1 µM), without a hit: at the highest dose activation, hits mostly activators; note: potency is the fitted concentration of half-maximal effect; nearly all actives have a fitted effect of over 80% in size
#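 Cells: MCF7-BRCA1-FFLuc, 2000/well. Exposure: 48 h, 37 °C, 5% CO2. Read: luminescence, 15 min post-substrate. Controls: genistein 10 microM (maximal activation), DMSO (neutral).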
# IL2 activator: IL-2 activation. IL-2 activation reporter assay, cell-based qHTS; stimulated with anti-CD3/CD4/CD28 beads; in transgenic mouse T cells. activation, % (series mostly up to about 46 µM). hit rate 0.065% among 360,000. AID 652025; in the data active = activation above about 50%; inconclusive = mostly about 30% to 49%; note: 0% is about no effect
#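 Unstimulated transgenic mouse T cells preincubated 60 min with compound, then stimulated with anti-CD3/anti-CD4-coated beads plus anti-CD28 for 18 h at 37 degrees C. IL-2 response read as EGFP and DsRed fluorescence by plate cytometry.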
# Nrf2 ARE act: activates Nrf2 signaling. AREc32 ARE-luciferase reporter (MCF7-derived line), luminescence, 24 h. AID 624171. hit rate 0.31% among 410,000. Potency, µM (top dose mostly 46.1 µM), inactives show top-dose activation, actives largely listed as activators; note: potency is the fitted concentration of half-maximal effect; % of control where 0% means no effect; nearly all actives have a fitted effect of over 65% in size
#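 Cells of the AREc32 ARE-luciferase line are plated in OPTI-MEM containing 5% FBS and left overnight at 37 deg C. Compounds are pinned in, incubation continues 24 hr, and firefly luciferase signal is then measured.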
# * = called active by the depositor; u = inconclusive; x = not tested or not shown; [ ] = remark or other dose. A selection: hits, their analogues and other compounds. The true share with any hit is near 3.2%. Unless noted, calls come from the whole dose curve; as a rule, active = well fitted curve in the direction sought with a large enough effect; inconclusive = small, poorly fitted or top-dose-only effect, or another doubt; inactive = no such curve, though single readings can be large; an effect the other way counts as inactive or inconclusive.
SMILES,p53 reactivator,Nrf2 inh,A549 tox,BRCA1 expr up,IL2 activator,Nrf2 ARE act
C/C(=N\NC(=O)c1cccc(O)c1)c1cccc(NC(=O)c2ccc(F)cc2)c1,10%,-3%,-3%,4µM*,1,2%
N#C/C(=C/c1ccc(N2CCCCC2)o1)C(=O)Nc1ccc2ccccc2c1,26%,u,-10%,40%,-4,10%
CCCOc1cccc(OCC(=O)Nc2nc3ccccc3[nH]2)c1,6%,-4%,5%,-5%,-4,3%
Cc1ccc(CNC(=S)NC2CCCCC2)cc1,18%,3%,11%,1%,-3,0%
COc1ccc(NC(=S)NC(NC(=O)c2cccc(Cl)c2)C(Cl)(Cl)Cl)c([N+](=O)[O-])c1 (configuration not stated),-3%,26µM*,u,-95%,-1,11%
Cn1c(-c2ccc(C=O)s2)nc2ccccc21,24%,u,-4%,11µM*,1,1%
Cc1cccn2c(=O)c(C=NCc3ccccc3)c(NCCO)nc12,-2%,-5%,2%,13%,0,0%
CCn1c(SCC(=O)Nc2nc3ccc(C)cc3s2)nc2c(c1=O)SC(C)C2 (configuration not stated),8%,18µM*,u,-60%,-1,3%
O=C(NC1CCCCC1)C(=O)c1c[nH]c2ccccc12,u,u,2%,13µM*,2,4%
Cn1cccc1-c1nc2ccc(NC(=O)c3cccs3)cc2[nH]1,-12%,18µM*,-14%,u,0,3%
O=C(NNC(=O)c1ccc([N+](=O)[O-])o1)c1ccccc1,-23%,x,u,-48%,0,22µM*
O=C(CC1SC(N2CCCC2)=NC1=O)Nc1ccc(C(=O)Nc2ncccc2O)cc1 (configuration not stated),u,14%,-1%,-54%,1,16µM*
CCOC(=O)c1c(NC(=O)c2ccncc2)sc(C)c1C,0%,7%,17%,-18%,0,3%
Cc1cc(NC(=O)CS(=O)(=O)c2cn(Cc3ccc(F)cc3)c3ccccc23)no1,-2%,21µM*,-9%,-31%,-2,5%
COc1ccc(C2=Nn3c(nnc3-c3ccccc3Cl)SC2)cc1OCC1CC1,1%,21µM*,u,-71%,-4,-2%
CC1CCCCN1C(=O)COC(=O)c1ccc(N2CCCC2=O)cc1 (configuration not stated),0%,7%,-1%,34%,3,-1%
COc1ccc(NC(=O)CCSc2ccc(C)cc2)cc1S(=O)(=O)Nc1ccccc1Cl,13%,23µM*,2%,-21%,0,0%
O=C(O)c1cnn(-c2nc(-c3ccc(Br)cc3)cs2)c1C(F)(F)F,u,25%,2%,5µM*,0,2%
Cc1ccc(-c2nnc(-c3ccc(Br)cc3)o2)o1,u,26%,4%,3.2µM*,-2,4%
O=C(Nc1cccc(-c2nn3c(=O)cc(N4CCNCC4)nc3s2)c1)C1CCNCC1,x,-1%,12%,x,x,x
CCOc1nc(C)ccc1-c1noc(-c2ccccn2)n1,u,u,2%,35%,-1,3%
C=CCn1cccc(C(=O)Nc2ccc(OCC)cc2)c1=O,10%,12µM*,0%,118%,0,4%
Cc1cccc(NC(=O)N2CCc3c(sc4c3CCCC4)C2c2ccc(F)cc2)c1 (configuration not stated),x,x,9%,x,x,0%
Cc1ccc(/C=N/NC(=O)c2ccc3ccccc3c2)s1,4%,25%,-13%,36%,0,0%
CC(C)Cn1cc(NC(=O)Nc2cccc(C(F)(F)F)c2)c2ccccc2c1=O,x,23µM*,-20%,-40%,x,2%
SMILES,p53 reactivator,Nrf2 inh,A549 tox,BRCA1 expr up,IL2 activator,Nrf2 ARE act
c1ccc(COc2ccc(CNCc3cccnc3)cc2)cc1,-3%,15%,-2%,10µM*,3,6%
COc1ccccc1C(=O)Nc1nc2cc3c(cc2s1)OCCO3,13%,12%,-2%,-45%,-1,8%
Cc1csc2c(=O)sc(NC(=O)c3cccs3)nc12,-1%,u,-11%,-14%,-1,3.5µM*
CNc1ccc(C=O)cc1Br,x,x,x,2%,x,x
O=C(COC(=O)c1ccc(Cl)nc1)Nc1cccc(S(=O)(=O)N2CCCCC2)c1,1%,7%,10%,-25%,1,0%
O=C(Oc1ccc(-c2ccccc2)cc1)N1CCCCC1,x,x,-20%,7.1µM*,0,0%
Oc1ccc(-c2nccc(-c3cccs3)n2)cc1,u,u,-6%,44%,1,10µM*
COCC1CCN(C(=O)c2cc(COc3ccc(-n4cncn4)cc3)on2)CC1,3%,10%,2%,-4%,-3,-1%
COC(=O)c1ccccc1S(=O)(=O)Oc1ccc(-c2ccc(C(=O)O)cc2)cc1,1%,6%,-3%,-6%,-1,3%
COCCn1c(-c2ccc(Br)cc2)csc1=Nc1cccnc1,-5%,18µM*,-15%,-48%,-1,3%
COc1cc(C(=O)N(CCN(C)C)CC2CCCN(Cc3ccccc3F)C2)ccc1C (configuration not stated),-9%,5%,-13%,-31%,2,0%
Nc1ccc2nc(-c3ccc(N)c(Cl)c3)[nH]c2c1,u,u,-15%,4.5µM*,0,6%
O=C(OCc1nnc(-c2ccccc2)o1)c1ccc(Br)o1,11%,1%,5%,9%,2,-1%
Cc1[nH]n(-c2nc(-c3ccc(Cl)cc3)cs2)c(=O)c1N=Nc1ccc(O)cc1,-2%,u,15µM*,-78%,0,3%
CC(=O)Nc1ccc(C(=O)N/N=C/c2cc(Br)cc(Br)c2O)cc1,2%,15µM*,-12%,-90%,4,-1%
COc1cccc(C2c3c(ncn(-c4ccc(C)cc4)c3=N)Oc3ccc4ccccc4c32)c1 (configuration not stated),x,11%,-18%,x,x,x
CCS(=O)(=O)N1CC(=O)N(c2ccc(Cl)cc2)C(C)(C(=O)NC2CCCCC2)C1 (configuration not stated),x,u,12%,x,x,0%
OCc1ccccc1OCCOc1ccc(Cl)c2cccnc12,14%,13%,-3%,1%,-1,23%
O=C(CCN1C(=O)/C(=C/c2ccccc2Cl)SC1=S)N1CCOCC1,16µM*,u,u,-53%,-2,27%
Cc1cc(C)c2c(CC(=O)Nc3ccc(S(=O)(=O)Nc4nc(C)cc(C)n4)cc3)coc2c1,x,-16%,-20%,x,x,0%

# High-throughput results (PubChem)
